The results in this text go back to PubChem BioAssay (NCATS).

Results filed as inconclusive are left out. Activity calls are given as the source filed them. Calls come from the whole dose curve; as a rule, active = well fitted cell-killing curve with a large enough effect; inconclusive = small, poorly fitted or top-dose-only effect, or effect the other way; inactive = flat fitted curve, though single readings scatter.
% is set by controls: 0 for no effect and ±100 for the full control effect; potency is the fitted concentration of half-maximal effect.

The first experiment deals with CAOV3. As to the kind of experiment: Primary qHTS to identify gynecologic anti-cancer compounds using libraries of approved drugs and bioactive compounds (AID 1345084). Note: nearly all actives have a fitted effect of over 55% in size. Conditions: Gynecologic cancer cell panel viability, ATPlite luminescence, 48 h; series mostly up to 57.5 µM; activity change, negative = cytotoxicity: at the top concentration. An outline of the steps:
(§1)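 Cells, 1,000 per well, were allowed to settle for 16 h at 37 C before compound addition. Five concentrations were tested for 48 h, and viability was read by ATPlite luminescence after 15 min at room temperature.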
`CNC(=O)c1cc(Oc2ccc(NC(=O)Nc3ccc(Cl)c(C(F)(F)F)c3)cc2)ccn1`: the “activity change, negative = cytotoxicity” value is -11.2% (inactive).
Turning to `CCCCOc1ccc(CC(=O)NO)cc1`, the “activity change, negative = cytotoxicity” value was -8.1% (inactive).
Still for that read-out and setting: next, `CCn1cc(C(=O)O)c(=O)c2cc(F)c(N3CCNCC3)cc21`: 4.4% (inactive); `COc1cc(NCc2ccc3nc(N)nc(N)c3c2C)cc(OC)c1OC`: -15.3% (inactive); `COc1cc([C@@H]2c3cc4c(cc3[C@H](O)[C@H]3COC(=O)[C@H]23)OCO4)cc(OC)c1OC`: -2.79% (inactive).
Same read-out and setting: next, `O=C(O)c1ccc(-n2nc(-c3ccccc3O)nc2-c2ccccc2O)cc1`: -7.86% (inactive); `N=C(N)c1ccc(OCCCCCOc2ccc(C(=N)N)cc2)cc1`: -11.7% (inactive); `Cc1cc(NS(=O)(=O)c2ccc(N)cc2)no1`: 15.8% (inactive).
On the same count and under the same terms, the figure for `NC(N)=NC(N)=NCCc1ccccc1` is -12.6% (inactive).
For `COC(=O)Nc1nc2ccc(S(=O)c3ccccc3)cc2[nH]1` (stereo not given), the “activity change, negative = cytotoxicity” value is -19.3% (inactive).
`CC(C)(C)C(=O)OCOP(=O)(COCCn1cnc2c(N)ncnc21)OCOC(=O)C(C)(C)C`: the Potency is 12600 nM (active).
Turning to `Nc1nc(F)nc2c1ncn2[C@@H]1O[C@H](CO)[C@@H](O)[C@@H]1O`, the “activity change, negative = cytotoxicity” value was -9.99% (inactive).
Still for that read-out and setting: the figure for `CCc1cc(C(N)=S)ccn1` is -5.83% (inactive); for `COC(=O)Nc1nc2ccc(C(=O)c3ccccc3)cc2[nH]1` it is -7.63% (inactive).

In another experiment the test system is CASKI. The description is as above. Conditions: Gynecologic cancer cell panel viability, ATPlite luminescence, 48 h; series mostly up to 57.5 µM; activity change, negative = cytotoxicity: at the top concentration. The method, boiled down:
as §1
(In ATP-based viability assays light output follows the ATP content of the culture.)
As for `CCN[C@H]1C[C@H](C)S(=O)(=O)c2sc(S(N)(=O)=O)cc21`, the “activity change, negative = cytotoxicity” value was 22.9% (inactive).
For the compound `CNC(=O)c1cc(Oc2ccc(NC(=O)Nc3ccc(Cl)c(C(F)(F)F)c3)cc2)ccn1`, the “activity change, negative = cytotoxicity” value was -1.21% (inactive).
Still for that read-out and setting: the figure for `CCCCOc1ccc(CC(=O)NO)cc1` is -20.5% (inactive).
Same read-out and setting: next, `CCn1cc(C(=O)O)c(=O)c2cc(F)c(N3CCNCC3)cc21`: 25.5% (inactive).
The same measure, in the same setting: the figure for `NC(=O)c1cccnc1` is 3.9% (inactive).
As to `O=C(N[C@H](CO)[C@H](O)c1ccc([N+](=O)[O-])cc1)C(Cl)Cl`, the “activity change, negative = cytotoxicity” value is 24.1% [at 116 µM] (inactive).
Same read-out and setting: the figure for `COc1cc2ncnc(Nc3cccc(Cl)c3)c2cc1OC` is -6.99% (inactive); for `Oc1c(Cl)cc(Cl)c2cccnc12` it is -5.27% (inactive).
Take `CC(C)C[C@H](NC(=O)[C@H](CCc1ccccc1)NC(=O)CN1CCOCC1)C(=O)N[C@@H](Cc1ccccc1)C(=O)N[C@@H](CC(C)C)C(=O)[C@@]1(C)CO1`: the Potency is 316 nM (active).
Regarding `Clc1ccccc1CN1CCc2sccc2C1`, the “activity change, negative = cytotoxicity” value was -0.848% (inactive).
Same read-out and setting: next, `O=C(O)c1ccc(-n2nc(-c3ccccc3O)nc2-c2ccccc2O)cc1`: -21.5% (inactive); `CCC(=O)O[C@]1(C(=O)SCF)[C@H](C)C[C@H]2[C@@H]3C[C@H](F)C4=CC(=O)C=C[C@]4(C)[C@@]3(F)[C@@H](O)C[C@@]21C`: 1.51% (inactive).
Still for that read-out and setting: next, `N=C(N)c1ccc(OCCCCCOc2ccc(C(=N)N)cc2)cc1`: -10.8% (inactive); `Cc1cc(NS(=O)(=O)c2ccc(N)cc2)no1`: 8.05% (inactive); `Cc1noc(NS(=O)(=O)c2ccc(N)cc2)c1C`: 0.606% (inactive).
With `Nc1nc(=S)c2[nH]cnc2[nH]1`, the Potency is 3550 nM (active).
`CC(C)(C)C(=O)OCOP(=O)(COCCn1cnc2c(N)ncnc21)OCOC(=O)C(C)(C)C`: the “activity change, negative = cytotoxicity” value is -9.88% (inactive).
As for `Nc1nc(F)nc2c1ncn2[C@@H]1O[C@H](CO)[C@@H](O)[C@@H]1O`, the Potency result was “inactive”.
Turning to `CCc1cc(C(N)=S)ccn1`, the “activity change, negative = cytotoxicity” value was -4.21% (inactive).
Consider `COc1ccc2cc3[n+](cc2c1OC)CCc1cc2c(cc1-3)OCO2`, for which the Potency is 2240 nM (active).
As to `CCOC(=O)[C@H](CCc1ccccc1)N[C@H]1CCc2ccccc2N(CC(=O)O)C1=O`, the “activity change, negative = cytotoxicity” value was 7.09% (inactive).
